High-throughput results (PubChem BioAssay)
A selection: hits, their analogues and other compounds. The true share with any hit is near 12%.
G9a block = qHTS Assay for Inhibitors of Histone Lysine Methyltransferase G9a; AID 504332, 2011; Potency, µM (top dose mostly 102 µM), inactives show at the top dose activity, negative = inhibition, hits mostly inhibitors; 350,000 tested, 8.8% active; G9a H3K9 monomethylation, AlphaScreen, 2 h; also: potency is read from the fitted curve at half-maximal effect; % is scaled to controls: 0 for no effect and ±100 for the full control effect; nearly all actives have a fitted effect of over 75% in size
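Quantitative HTS format: methyltransferase activity on a biotin-tagged H3K9 peptide is measured by AlphaScreen, using a rabbit anti-monomethyl-H3K9 antibody with streptavidin donor and anti-IgG acceptor beads. Final levels are 20 nM enzyme, 500 nM peptide, 20 uM SAM; 2 h RT.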
JMJD2A Tudor inh = qHTS Assay for Inhibitors of JMJD2A-Tudor Domain. AlphaScreen JMJD2A-Tudor / H3K4me3 peptide binding. AID 504339, 2011. Lysine-specific demethylase 4A (Homo sapiens), O75164. Potency, µM (doses to about 114 µM), inactives show at the top dose activity change, negative = inhibition, usual class: inhibitors. 390,000 tested, 4.4% active; also: potency is read from the fitted curve at half-maximal effect; % is scaled to controls: 0 for no effect and ±100 for the full control effect; nearly all actives have a fitted effect of over 50% in size
PI5P4K alpha inh = qHTS for Inhibitors of phosphatidylinositol 5-phosphate 4-kinase (PI5P4K) | PI5P4Kalpha enzyme, ADP-Glo luminescence, 60 min; hits give low values | max response, % | 330,000 tested, 1.2% active | AID 652105, 2013; active = max response of -50% or lower; inconclusive = between -30% and -50%; inactive = -30% or higher; also: value at the top dose of about 77 µM; % is scaled to controls: 0 for no effect and ±100 for the full control effect
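ADP-Glo luminescence end-point after a 60 min room-temperature kinase reaction. PI5P4Kalpha and substrate in HEPES pH 7.4 buffer with EGTA, 0.1% CHAPS and 5% DMSO; ATP at 5 microM final.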
HP1b binding inh = HTS for Inhibitors of HP1-beta Chromodomain Interactions with Methylated Histone Tails | Chromobox protein homolog 1 (Homo sapiens), P83916 | AlphaScreen HP1-beta / biotin-H3K9me3 peptide binding | Potency, µM (series often up to 114 µM), without a hit: at the top dose activity change, negative = inhibition, most hits filed as inhibitors | 390,000 tested, 0.56% active | AID 540317, 2011; also: potency is read from the fitted curve at half-maximal effect; nearly all actives have a fitted effect of over 70% in size
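Compound inhibition of the preformed complex between 50 nM HP1-beta and 50 nM biotinylated H3K9me3 peptide was read by AlphaScreen. Buffer was PBS pH 7.4 with 0.01% Tween-20. Incubations ran 30 min at room temperature, with 10 ug/mL donor/acceptor beads.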
BAZ2B block = qHTS Assay for Inhibitors of BAZ2B; 360,000 tested, 4.4% active; Potency, µM (series often up to 114 µM), for the others: at the highest dose activity change, negative = inhibition, actives largely listed as inhibitors; Bromodomain adjacent to zinc finger domain protein 2B (Homo sapiens), Q9UIF8; AlphaScreen BAZ2B-H3K14Ac peptide displacement; also: potency is read from the fitted curve at half-maximal effect; % is scaled to controls: 0 for no effect and ±100 for the full control effect; nearly all actives have a fitted effect of over 60% in size
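BAZ2B (50 nM) with biotin-H3(5-23)K14Ac peptide (50 nM) in PBS pH 7.4, 0.01% Tween-20, preformed 30 min, then compound 30 min at room temperature; top concentration 110uM. AlphaScreen streptavidin donor/nickel chelate acceptor beads (10 ug/mL final), 20 min dark, signal read.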
PLK1 PBD block = qHTS for Inhibitors of PLK1-PDB (polo-like kinase 1 - polo-box domain): Primary Screen. Plk1 PBD binding of FITC phosphopeptide, fluorescence polarization. Potency, µM, for inactives: max response, negative = inhibition, actives largely listed as inhibitors. 360,000 tested, 2.8% active; also: potency is read from the fitted curve at half-maximal effect; series mostly up to about 57 µM; % is scaled to controls: 0 for no effect and ±100 for the full control effect; nearly all actives have a fitted effect of over 65% in size
Target sequence (P53350 whole entry, looked up, the tested form may be a part): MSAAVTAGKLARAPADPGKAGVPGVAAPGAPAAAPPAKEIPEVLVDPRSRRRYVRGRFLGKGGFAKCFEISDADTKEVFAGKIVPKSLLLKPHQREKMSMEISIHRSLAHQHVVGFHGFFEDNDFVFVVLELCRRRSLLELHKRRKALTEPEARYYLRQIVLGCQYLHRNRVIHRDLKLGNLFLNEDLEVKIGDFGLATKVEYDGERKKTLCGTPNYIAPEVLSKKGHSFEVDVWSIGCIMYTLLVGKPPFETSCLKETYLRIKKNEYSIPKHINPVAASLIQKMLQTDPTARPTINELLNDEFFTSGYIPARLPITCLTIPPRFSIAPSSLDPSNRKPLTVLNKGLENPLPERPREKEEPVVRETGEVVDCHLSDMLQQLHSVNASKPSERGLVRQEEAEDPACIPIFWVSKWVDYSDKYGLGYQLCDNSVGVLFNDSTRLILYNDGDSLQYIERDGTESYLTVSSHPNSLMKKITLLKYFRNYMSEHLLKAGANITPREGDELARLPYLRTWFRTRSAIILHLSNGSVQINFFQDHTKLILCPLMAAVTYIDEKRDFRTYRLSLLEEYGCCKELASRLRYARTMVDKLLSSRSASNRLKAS
Numbers without * were called inactive; u = inconclusive; x = no result given; [ ] = remark or other dose. Unless noted, calls follow the shape of the dose curve; as a rule, active = well fitted curve in the direction sought with a large enough effect; inconclusive = small, poorly fitted or top-dose-only effect, or another doubt; inactive = no such curve, though single readings can be large; an effect the other way counts as inactive or inconclusive.

SMILES	G9a block	JMJD2A Tudor inh	PI5P4K alpha inh	HP1b binding inh	BAZ2B block	PLK1 PBD block
COc1ccc(CNc2cc(C)nc3ccc(OC)cc23)cc1	35.5µM*	-26.4%	-3.0	2.8%	-37.8%	-0.4%
Cc1cc(N=Cc2c(O)ccc3ccccc23)no1	1.12µM*	28.2µM*	x	-10.0%	6.3%	5.32µM*
CCOC(=O)Cc1ccc(NCc2ccc(Cl)cc2)cc1	50.1µM*	u	9.5	9.0%	u	-7.2%
CCc1ccc2c(c1)C1(NN=C(c3cccc4ccccc34)S1)C(=O)N2 (stereo not given)	u	x	x	x	20µM*	x
COc1ccc(/C=C/C(=O)Nc2sc(Cc3ccccc3)c(C)c2C(N)=O)cc1	-21.0%[59 µM]	-26.0%	-0.8	25.7%	-0.8%	1.0%
Cc1nc(-c2ccc(F)cc2)c(CC(=O)N(C)CC(=O)Nc2ccccc2Br)s1	8.5%[2.33 µM]	-20.7%	-0.7	4.8%	-2.6%	-2.3%
COC(=O)Cc1ccc(O)c(N)c1	u	10µM*	u	u	-15.0%	9.47µM*
COc1ccc(N2CCN(C(=O)COC(=O)c3ccc(-n4nc(C)cc4C)cc3)CC2)cc1	u	-19.2%	6.6	18.3%	-24.3%	-9.5%
CCN(CC)C(=O)CSc1nc2ccccc2c(=O)n1-c1cccc(OC)c1	7.6%[59 µM]	0.0%	8.8	32.0%	0.6%	-3.6%
Cc1ccc(OCc2nnc(SCC(=O)N3C(C)CCCC3C)o2)cc1 (stereo not given)	20.5%	3.9%	3.2	50.5%	4.7%	-1.1%
Cc1csc(NC(=O)CSc2ncc(-c3ccccc3)[nH]2)n1	3.16µM*	-26.6%	7.4	3.0%	50.1µM*	-12.6%
Cc1ccc(CN(Cc2ccco2)C(=O)COc2c(C)cc(C)cc2C)cc1	37.6%[59 µM]	12.2%	x	42.4%	33.5%	x
Cc1ccnc2nc(C(=O)OCC(=O)c3c[nH]c4ccccc34)nn12	u	-24.7%	-11.8	u	-7.3%	u
O=C(Nc1nnc(S(=O)(=O)N2CCCCC2)s1)c1ccccc1Br	-7.7%	-13.2%	-13.3	49.6%	-6.7%	-8.4%
CCOC(=O)c1c(-c2ccc(C)cc2)csc1NC(=O)c1cc(-c2ccc(C)c(F)c2)on1	-12.7%[59 µM]	-3.0%	x	37.8%	-2.2%	x
O=[N+]([O-])c1ccc(N/N=C/c2c[nH]c3ccccc23)cc1	28.4%[0.501 µM]	u	2.6	u	u	-3.6%
Cc1cc(C)c2sc(N(CCCN(C)C)C(=O)c3ccc(S(=O)(=O)N(C)C4CCCCC4)cc3)nc2c1	35.5µM*	u	-2.9	u	u	4.5%
Cc1ccc(-c2csc(N(CCO)CCCn3c(C(F)(F)F)nc4cc(C(F)(F)F)ccc43)n2)cc1	25.1µM*	-35.5%	8.5	3.8%	u	-17.3%
Cc1[nH]n(-c2ncc(-c3ccc(Cl)cc3)s2)c(=O)c1C(c1ccc(Cl)cc1)C(C#N)C#N (stereo not given)	u	56.2µM*	-69.6*	u	u	9.47µM*
COc1cc2c(cc1OC)C(COc1ccccc1OC)N(C(=O)C(C)(C)C)CC2 (stereo not given)	u	-26.5%	-2.4	17.0%	-0.9%	29.9µM*
CN(C)CCCNCC(=O)c1c(-c2ccccc2)n(C)c2ccccc12	57.5%	4.47µM*	3.3	u	21.5%	-21.1%
CC1(C(=O)NS(=O)(=O)c2cccs2)CCN1C(=O)CC1CCCC1 (stereo not given)	x	x	0.0	x	x	-1.8%
COc1ccc(C(=O)NNC(=O)C(=O)NC(C)c2ccccc2)cc1OC (stereo not given)	6.31µM*	-3.2%	0.9	40.4%	-12.6%	0.3%
